Compound activity as filed in PubChem.
A selection: hits, their analogues and other compounds. The true share with any hit is near 1.5%.
PINK1 expr mod = modulators of PINK1 expression; AID 624263; PINK1 immunofluorescence, high-content cytometry, 24 h; actives 0.2% (n = 410,000); Potency, µM (titrated, usually from 76.6 µM), for inactives: at the top dose activation (PINK1 increase), most hits filed as activators; active means well fitted activation curve with a large enough effect; inconclusive means small, poorly fitted or top-dose-only effect; cell line not stated here; further: potency means the concentration at half of the fitted maximal effect; % of control where 0% means no effect; nearly all actives have a fitted effect of over 65% in size
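Readout is PINK1 immunofluorescence, quantified alongside mitochondrial, cell and nuclear markers by laser-scanning microplate cytometry. Cells from a stable line were exposed to compound titrations (5 concentrations) for 24 hours, with CCCP controls.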
TCR act = activators of T cell receptors; primary human leukocytes, anti-CD3, IL-2 HTRF, 48 h; Potency, µM (titrated, usually from 9.22 µM), inactives show at the highest dose activation of IL-2 secretion, hits mostly activators; 330,000 tested, under 10 active; further: % of control where 0% means no effect
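Primary human leukocytes incubated 48 hr with anti-CD3 beads plus compound, without co-stimulation. Secreted IL-2 measured by HTRF (europium cryptate/d2 anti-IL-2 pair, 320 nm excitation, 665 nm emission).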
BRCA1 expr up = BRCA1 expression activation; Potency, µM (titrated, usually from 46.1 µM), inactives show at the highest dose activation, most hits filed as activators; actives 1.1% (n = 380,000); AID 624202; MCF7-BRCA1-FFLuc reporter, luminescence, 48 h; response scale: scaled: vehicle 0%, 10 µM genistein 100%; further: potency means the concentration at half of the fitted maximal effect; nearly all actives have a fitted effect of over 80% in size
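Luminescence from a BRCA1-driven firefly luciferase in MCF7 cells was read after 48 h compound exposure at 37 C. Data normalized against DMSO and a 10microM genistein activation control, then curve-fitted across the titration.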
Akt phos inh = Akt phosphorylation inhibition | Neuro2A IGF-stimulated pAkt S473 HTRF, 20 min; hits give low values | activity change, % for hits at 50 µM | actives 0.32% (n = 360,000); in the data active means activity change below about -80%; inconclusive means mostly about -51% to -80%; further: on the % scale 0 is the no-effect control and ±100 the full control effect
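Neuro2A cells (4,500/well, DMEM with 0.5% FBS) were treated with compound at a single 50 µM final concentration, stimulated with 6 nM IGF for 20 min at 37 °C, and lysed. Phospho-Akt Ser473 was read by HTRF as 665/615 ratio ×10^4.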
* hit, by the source's call; i = inactive; ? = inconclusive; / = no result given; [ ] = another dose, or the depositor's remark. Unless noted, the call rests on the fitted dose curve; in most records, active means well fitted curve in the direction sought with a large enough effect; inconclusive means small, poorly fitted or top-dose-only effect, or another doubt; inactive means no such curve, though single readings can be large; an effect the other way counts as inactive or inconclusive.

SMILES | PINK1 expr mod | TCR act | BRCA1 expr up | Akt phos inh
CC(C)=CCC/C(C)=C/CC/C(C)=C/CCC1(C)CCc2cc(O)ccc2O1 (centres undefined) | 1.5% | / | 0.0% | /
CCCCC(=O)NC1(C(F)(F)F)C(=O)Nc2c1c(=O)[nH]c(=O)n2-c1ccc(F)cc1 (centres undefined) | 2.5% | / | / | /
CCN=C1Sc2nc3ccc(OCC)cc3cc2CN1CCOC | -3.5% | -2.1% | -7.9% | i
CC(O)(COc1ccccc1)c1ccc2c(c1)CN(C/C=C/c1ccco1)CCO2 (centres undefined) | -0.2% | / | / | /
COc1cccc(NC(=O)NCc2ccccc2Cl)c1 | 2.2% | 11.3% | 12.6µM* | i
COc1ccc(Cc2nnc(Nc3ccc(C)cc3C)[nH]c2=O)cc1 | -5.2% | 1.5% | -6.4% | -121.5%*
S=C(Nc1ccc(Br)cc1)NC1CCCCC1 | ? | 1.5%[46.1 µM] | 10µM* | i
Cc1cn(CCC(=O)Nc2ccc(N3CCOCC3)cc2)c2ccccc12 | 1.4% | 6.3% | 10µM* | i
Cc1ccc(C(=O)Nc2nc3ccccc3s2)s1 | 4.7%[38.3 µM] | 12.5% | -4.4% | i
Cc1ccccc1C(=O)NC(C)c1nnc2n1CCN(Cc1ccc(F)cc1)CC2 (centres undefined) | -0.1% | / | / | /
COc1ccc(Cc2nc3ccc(C(=O)N4CCCC4)cc3o2)cc1OC | 2.2% | 4.0% | -14.2% | i
Cc1ccc(OCCSc2nc(N)cc(N)n2)cc1 | 3.8% | -2.4% | ? | i
COc1cc(=O)n2c(c1C(=O)NCc1ccco1)CCN(Cc1ccc(F)cc1Cl)CC2 | 0.0% | / | / | /
CSCCC(NC(=O)OC(C)(C)C)C(=O)Oc1ccc2c(=O)c(-c3ccc4c(c3)OCCO4)coc2c1 (centres undefined) | 2.2% | 2.7% | 2.9% | -84.7%*
Cc1cc(C(=O)Nc2ccccc2-c2nc(CNC(=O)c3sc(C)nc3C)c(C)o2)c(C)o1 | -0.3% | / | / | /
Cc1ccc2nc(SCC(=O)NCC3Cc4cc(-c5ncccc5C)ccc4O3)[nH]c2c1 (centres undefined) | 0.6% | / | / | /
Nc1c(C(=O)N2CCOCC2)sc2nc3c(cc12)CCCC3 | 0.8% | 5.2% | -38.1% | i
O=C(Nc1ccc(Cl)cn1)c1cc2c(s1)-c1ccccc1OC2 | 6.3% | -11.9% | 5.62µM* | i
COc1ccc(-c2cn3c(C)c(C(=O)Nc4cc(NC(C)=O)ccc4OC)sc3n2)cc1 | 10µM* | 5.0%[46.1 µM] | -55.6% | i
Cc1sc(C2C(C#N)=C(N)N(c3ccc(Cl)cc3)C3=C2C(=O)CCC3)cc1CN1CCOCC1 (centres undefined) | -1.0% | / | / | /
CN(C)S(=O)(=O)c1cccc(NC(=O)COC(=O)c2cc3ccccc3oc2=O)c1 | 0.2% | 4.0% | 10µM* | i
COc1ccccc1Nc1ccc(Nc2ccccc2OC)nn1 | 7.0% | -3.3%[46.1 µM] | 5.01µM* | i
CSc1ccccc1OCc1cc(C(=O)N2CCN(c3ncccn3)CC2)no1 | -0.1% | 0.5% | 76.2% | i
CC(C)N1CC=C2C(C#N)=C(N)C(C#N)(C#N)C(c3ccccc3)C2C1 (centres undefined) | 7.94µM* | -4.8% | -21.0% | i
CCn1cc([N+](=O)[O-])c(C(=O)Nc2nc(-c3ccc(C)c(C)c3)c(C)s2)n1 | 2.82µM* | / | -22.7% | i
SMILES | PINK1 expr mod | TCR act | BRCA1 expr up | Akt phos inh
N#CCCn1cc(/C=C(\C#N)c2nc3ccccc3s2)c(-c2ccc(F)cc2)n1 | ? | 0.4% | -7.5% | -87.7%*
CCOC(=O)c1ccc(Nc2nnc(C(C)(C)C)c(=O)[nH]2)cc1 | 25.1µM* | -1.9% | -41.8% | i
CC(C)OC(=O)c1cccc(NC(=O)c2ccccc2)c1 | 1.1% | -3.1%[46.1 µM] | 11.2µM* | i
COc1ccc(OC)c(Nc2ccc(Nc3cc(OC)ccc3OC)nn2)c1 | -2.4% | -4.1%[46.1 µM] | -17.0% | i
COc1cc(CN2CCCC(n3cc(C(=O)N4CCCC4)nn3)C2)cc(OC)c1 (centres undefined) | 0.9% | / | / | /
O=C(COC(=O)c1cc2ccccc2oc1=O)Nc1cccc(S(=O)(=O)N2CCCCCC2)c1 | 12.7% | -8.4%[46.1 µM] | 8.3% | i
COc1ccc2nc(/C(C#N)=C\c3ccc(Oc4ccc([N+](=O)[O-])cn4)cc3)[nH]c2c1 | 11.2µM* | 4.8%[46.1 µM] | -42.6% | i
COc1cc2c(cc1OC)CN(CC(=O)Nc1ccc(S(=O)(=O)N(C)C)cc1)CC2 | -0.3% | -3.2% | 7.6% | i
COc1ccc(-c2nnc3n2N=C(C)CS3)cc1 | 1.8% | -1.1% | -1.5% | -83.6%*
Cc1ccc(-c2n[nH]c(Cc3ccccc3)n2)cc1 | 1.2% | 13.4% | 5.62µM* | i
CCCn1c(=O)c(C(=O)Nc2ccccc2C(=O)OC)c(O)c2ccccc21 | 1.0% | -20.7% | -33.9% | -104.1%*
Cc1ccc(NC(=O)CC2CS(=O)(=O)CC2CC(=O)Nc2ccc(C)c(C)c2)cc1C (centres undefined) | 0.6% | -6.1% | 4.0% | -121.2%*
COc1cccc(C(=O)N2CCc3c(C(=O)NC(C)c4ccco4)c(OC)cc(=O)n3CC2)c1OC (centres undefined) | 0.5% | / | / | /
Fc1cc(F)c2nc(N3CCCCC3)sc2c1 | 0.5% | 1.2% | 12.6µM* | i
c1ccc(CCNc2ncnc3c2nnn3Cc2ccccc2)cc1 | 11.2µM* | / | 3.1% | i
Brc1ccc(-c2csc(N3CCCCCC3)n2)cc1 | 7.7% | 10.0% | ? | i
O=C(Nc1ccccc1)Nc1cccc(C(F)(F)F)c1 | 9.1% | 4.7% | 30.4% | i
Cc1cc(C(=O)CSc2nnnn2C)c(C)n1-c1ccc2c(c1)OCCO2 | 4.0% | -2.9% | 7.94µM* | i
COc1cc(NC(=O)CC2C(=O)N(c3cccc(C)c3)C(=O)N2Cc2cccs2)cc(OC)c1 (centres undefined) | 2.4% | / | / | /
COc1cc(NC(=O)COC(=O)CC2CC3CCC2C3)cc(OC)c1 (centres undefined) | 1.5% | -0.8%[46.1 µM] | 5.4% | i
Cc1cc(C)cc(C(=O)NCc2nc(-c3cccc(NC(=O)c4ccccn4)c3)oc2C)c1 | -0.6% | / | / | /
COc1ccc(CNC(=S)Nc2cccc(Cl)c2)cc1 | 2.3% | -3.4% | -7.7% | i
CCC1CN(CCNC(=O)C2CCCCN2C)Cc2cc(OC)ccc2O1 (centres undefined) | -0.3% | / | / | /
O=C(Nc1nccs1)c1ccccn1 | -0.7% | -1.2% | ? | i
Cc1ccc2cc(CNC(C)c3cccc4ccccc34)c(N3CCC(O)CC3)nc2c1 (centres undefined) | 0.2% | / | / | /
SMILES | PINK1 expr mod | TCR act | BRCA1 expr up | Akt phos inh
C=CCn1cc(-c2ccc(Cl)cc2)cc(C#N)c1=O | 3.8% | -1.5% | 20.7% | i
COc1cc(C)ccc1OCCCOc1ccccc1Cl | 3.2% | 2.7% | 12.6µM* | i
CC(C)CSc1nnc(CNC(=O)c2ccccn2)n1C | 0.1% | / | / | /
Cc1oc(-c2ccccc2NC(=O)C2CCC2)nc1CNC(=O)c1ccccn1 | 1.6% | / | / | /
Nc1ccc(CSc2ccc(Cl)cc2)c(Cl)c1 | 13.7% | 0.3% | 1.78µM* | i
Cc1cc(C)n(-c2cccc(C(=O)NCC3Cc4cccc(-c5ccccn5)c4O3)c2)n1 (centres undefined) | -0.3% | / | / | /
CC(=O)c1ccc(NC(=S)Nc2ccc3cn[nH]c3c2)cc1 | 3.7% | 3.0% | 6.31µM* | i
CCOC(=O)CC(=O)Nc1nc2ccccc2s1 | 0.8% | 7.6% | 0.6% | i
